AddAB inh – growth inhibition of E. coli expressing H. pylori AddAB, primary screen, AddAB inhibitor project, absorbance. inhibition, % at 11.9 µM. 330,000 compounds, 0.29% hits. AID 435030, 2010; in the data active = inhibition above about 12%;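 note: 0% = vehicle wells of infected cells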
E coli growth-1 – E. coli V3065 growth inhibition, primary screen, counter-screen for AddAB inhibitor project, absorbance, OD600. 18 h. inhibition, % at 11.9 µM. 330,000 compounds, 0.27% hits;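 active = inhibition above the campaign's mean inhibition across all tested compounds plus 3 SD, cut at about 9.9% in these data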;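 note: uninfected addAB+ strain grown without phage in ampicillin broth; 0% = DMSO wells and 100% = ciprofloxacin 0.95 µg/ml wells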
Tat export inh – E. coli Tat export inhibitors, primary screen, MC4100, TorA-mCherry reporter, fluorescence, single point. 340,000 compounds, 0.036% hits. AID 488895, 2010. inhibition, % at 10 µM;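 active = mean replicate inhibition at least 50% and at least half of replicates individually reaching 50%; inconclusive = only one of the two criteria met; inactive = neither criterion met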;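 note: exported cargo escapes ClpAP degradation while cytoplasmic cargo is degraded and loses fluorescence; 0% = median of neutral control wells and 100% = median of NaSCN control wells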
phage Ecoli inh – growth loss of phage-infected E. coli, primary screen, RecBCD inhibitor project, absorbance, with phage, HTS; inhibition, % at 11.9 µM; AID 651602, 2012; 360,000 compounds, 0.26% hits; in the data active = inhibition above about 11%
E coli growth-2 – E. coli growth inhibition, primary screen, OD600 | Escherichia coli growth, 23 h; active compounds read low | OD600 absorbance (no concentration beside the values) | 330,000 compounds, 0.21% hits;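 active = OD600 absorbance below the run mean of sample wells minus 3.6 SD, in any replicate, cut at about 0.56 in these data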
* marks the source's active call; other numbers are inactive results. Sampled rows, rich in hits. Any-hit rate of the full collection: about 0.5%.

What do the screens show for `Cc1cnc(C=NNC(N)=S)c2cccc(N)c12`?
Tat export inh: 1.1; phage Ecoli inh: 1.7

Results for COC1=C(C)C(=O)C2=C(C1=O)C1C3CC4=C(C(=O)C(OC)=C(C)C4=O)C(CNC(=O)C(C)=O)N3C(C#N)C(C2)N1C (stereo unspecified) ?
Tat export inh: -8.9; phage Ecoli inh: 15.3*

What do the screens show for `Cc1ccc(NC(=O)Nc2ccno2)cc1`?
AddAB inh: 2.3; E coli growth-1: 2.1; phage Ecoli inh: 6.6; E coli growth-2: 0.449*

What do the screens show for `Fc1cccc(C2NN=C(c3ccccc3)S2)c1` (stereo unspecified)?
AddAB inh: 0.7; E coli growth-1: 2.4; Tat export inh: -2.8; phage Ecoli inh: 0.6; E coli growth-2: 0.733

What do the screens show for `CCOC(=O)Cc1csc(NC(=O)C2CCCN(S(=O)(=O)c3cnc[nH]3)C2)n1` (stereo unspecified)?
AddAB inh: 24.4*; E coli growth-1: 14.0*; Tat export inh: 7.9; phage Ecoli inh: 1.5; E coli growth-2: 0.727

What do the screens show for `Brc1ccc(-c2ccc(C=NNc3nc(N4CCOCC4)nc(N4CCOCC4)n3)o2)cc1`?
E coli growth-2: 0.687

Results for O=C(O)c1ccccc1SSc1ccccc1C(=O)O ?
AddAB inh: 9.9; E coli growth-1: 13.5*; Tat export inh: 6.6; phage Ecoli inh: 1.5; E coli growth-2: 0.676

How did COc1ccc(CNC(=O)c2ccc(C)o2)cc1 do in these assays?
AddAB inh: 9.4; E coli growth-1: 10.2*; Tat export inh: -15.8; phage Ecoli inh: 8.8; E coli growth-2: 0.623

What do the screens show for `Cc1ccc(C=NNC(=O)CCc2n[nH]c(=O)[nH]c2=O)o1`?
E coli growth-2: 0.706

Results for CCCCCCCCCCCCCCCC[n+]1ccccc1 ?
Tat export inh: 48.2; phage Ecoli inh: 1.5; E coli growth-2: 0.0565*

How did O=C(NCc1nc2ccccc2[nH]1)C1=CC(c2coc3ccccc3c2=O)CC(OCCCCO)O1 (stereo unspecified) do in these assays?
E coli growth-2: 0.66

How did O=C1OCC(CO)(CO)N=C1NNc1ccc(Cl)c(Cl)c1 do in these assays?
AddAB inh: 0.7; E coli growth-1: -0.8; Tat export inh: 1.2; phage Ecoli inh: 7.0; E coli growth-2: 0.176*

How did FC(F)(F)c1cccc(NC(=S)Nc2ccc(Cl)c(Cl)c2)c1 do in these assays?
AddAB inh: 1.4; E coli growth-1: 0.2; Tat export inh: -5.7; phage Ecoli inh: 6.5; E coli growth-2: 0.401*

What do the screens show for `C#CCOCCOCCOCCNc1nc(N2CCN(C(=O)C(C(C)O)n3cc(C(N)CCCCN)nn3)CC2)nc(N2CCN(C(=O)C(C(C)O)n3cc(C(N)CCCCN)nn3)CC2)n1` (stereo unspecified)?
E coli growth-2: 0.68

How did Cc1ccc(C=NNc2cn[nH]c(=O)n2)o1 do in these assays?
E coli growth-2: 0.685

How did CCN1C(=O)C2C(c3ccc(-c4ccc5c(c4)OCO5)cc3)N[C@@](Cc3ccccc3)(C(=O)OC)C2C1=O (stereo partly specified) do in these assays?
E coli growth-2: 0.735

What do the screens show for `C/C(C=NNC(=O)c1cccnc1)=C\c1ccco1`?
E coli growth-2: 0.666

Results for CCCCCCCC(=O)N1CCN(c2cc3c(cc2F)c(=O)c(C(=O)O)cn3CC)CC1 ?
Tat export inh: -1.3; phage Ecoli inh: 2.5; E coli growth-2: 0.097*

Results for CC(=O)c1ccc(-n2nncc2C(C)(C)C)cc1 ?
AddAB inh: 2.0; E coli growth-1: -0.2; Tat export inh: 6.7; phage Ecoli inh: 1.6; E coli growth-2: 0.705

Results for CC(=O)N1N=C(c2ccccc2)OC1c1ccc([N+](=O)[O-])s1 (stereo unspecified) ?
AddAB inh: -2.2; E coli growth-1: 1.2; Tat export inh: -1.7; E coli growth-2: 0.511*

Results for C[n+]1cccc2c(Br)ccc([O-])c21 ?
AddAB inh: 0.8; E coli growth-1: -3.8; Tat export inh: 2.5; phage Ecoli inh: 2.2; E coli growth-2: 0.648

How did S=C(NCc1ccccc1)NCc1cccc(CNC(=S)NCc2ccccc2)c1 do in these assays?
AddAB inh: 10.0; E coli growth-1: 10.3*; Tat export inh: -4.0; phage Ecoli inh: 7.4; E coli growth-2: 0.724

What do the screens show for `COc1ccccc1OCC(=O)NN=CC=Cc1ccc([N+](=O)[O-])o1`?
E coli growth-2: 0.365*

What do the screens show for `NS(=O)(=O)c1ccc(N=Nc2ccc(O)c3ncccc23)cc1`?
AddAB inh: 6.2; E coli growth-1: 4.5; Tat export inh: -1.8; phage Ecoli inh: 1.2; E coli growth-2: 0.705

How did CN(C)CC(=O)c1c(N)n(Cc2ccccc2)c(=O)n(C)c1=O do in these assays?
AddAB inh: 5.1; E coli growth-1: -0.4; Tat export inh: -2.2; phage Ecoli inh: -1.8; E coli growth-2: 0.537*

What do the screens show for `NC(=S)n1[nH]c(-c2ccc([N+](=O)[O-])cc2)c(N=Nc2ccc(O)cc2)c1=O`?
AddAB inh: 10.8; E coli growth-1: 16.6*; Tat export inh: -8.1; phage Ecoli inh: 4.9; E coli growth-2: 0.701

What do the screens show for `Cc1ccc(C(=O)Nc2ccc3ccccc3n2)cc1`?
AddAB inh: 3.8; E coli growth-1: -1.3; Tat export inh: -4.3; phage Ecoli inh: 1.5; E coli growth-2: 0.664

Results for Clc1ccc2c(c1)c1ccccc1n2CN1CCOCC1 ?
AddAB inh: -1.2; E coli growth-1: 1.4; Tat export inh: 4.5; phage Ecoli inh: 0.1; E coli growth-2: 0.515*

How did Cc1ccc(/C=C/C(=O)c2cc(Br)ccc2OC(=O)c2ccco2)cc1 do in these assays?
AddAB inh: 0.7; E coli growth-1: 1.6; Tat export inh: 20.9; phage Ecoli inh: 2.2; E coli growth-2: 0.718

How did Cc1ccc(N2C(=O)Cc3ccccc3C2=O)cc1 do in these assays?
AddAB inh: 3.9; E coli growth-1: 1.8; Tat export inh: 3.0; phage Ecoli inh: -0.1; E coli growth-2: 0.629

How did CN(C)C1C(=O)C(C(N)=O)=C(O)[C@@]2(O)C(=O)C3=C(O)c4c(O)ccc(Cl)c4C(O)C3CC12 (stereo partly specified) do in these assays?
E coli growth-2: 0.063*

Results for COC1OC2O[C@@]3(C)CCC4C(C)CCC(C1C)[C@@]24OO3 (stereo partly specified) ?
E coli growth-2: 0.357*

What do the screens show for `Cc1ccsc1C(=O)NN=C/C=C/c1ccccc1[N+](=O)[O-]`?
E coli growth-2: 0.726

What do the screens show for `Fc1ccc(NC(=S)Nc2ccc(F)c(Cl)c2)cc1Cl`?
AddAB inh: 1.9; E coli growth-1: 0.0; Tat export inh: -9.2; E coli growth-2: 0.495*

Results for Oc1c(Cl)cc(CN2CCOCC2)c2cccnc12 ?
AddAB inh: 8.2; E coli growth-1: 8.1; Tat export inh: 5.2; phage Ecoli inh: 4.3; E coli growth-2: 0.522*

How did Cc1ccc(-c2cc(C(F)(F)F)n3ncc(C(=O)O)c3n2)cc1 do in these assays?
Tat export inh: 3.9; phage Ecoli inh: 2.1; E coli growth-2: 0.761

What do the screens show for `CC(=NNC(=O)c1ccccc1O)C1C(=O)c2ccccc2C1=O`?
E coli growth-2: 0.669

How did O=C(Nc1ccccc1)Nc1ccc2nnsc2c1 do in these assays?
AddAB inh: 7.8; E coli growth-1: 6.0; Tat export inh: -5.0; phage Ecoli inh: 8.8; E coli growth-2: 0.403*

Screening data as filed in PubChem.
